Here are results for 30 molecules from PubChem BioAssay (Tox21).

A short description of assay [1]: qHTS RealTime-Glo MT Cell Viability Assay in HEK293 cells - 0 hour (AID 1224880). Further: top concentration of the series differs between compounds; nearly all actives have a fitted effect of over 45% in size. The method, boiled down: (§1)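 Viable HEK293 cells reduce a cell-permeant prosubstrate; the product diffuses out and is consumed by NanoLuc in the medium to give light. Compounds went in after a 5 h incubation and plates were read over the treatment course.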
Assay [2] in a line: A CellTox Green Cytotoxicity Assay to monitor cytotoxicity in HepG2 cells - 0 hour (AID 1224882). Further: nearly all actives have a fitted effect of over 35% in size. Put shortly: (§2)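 Using 1536-well format, dye-containing HepG2 suspension was seeded, allowed 5 h at 37 C/5% CO2, dosed by pintool with compounds, positive and negative controls, and imaged for fluorescence across 40 h.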
The nature of assay [3]: A CellTox Green Cytotoxicity Assay to monitor cytotoxicity in HepG2 cells - 32 hour (AID 1224883). Further: nearly all actives have a fitted effect of over 50% in size. Further: potency means the concentration at half of the fitted maximal effect. The method, boiled down: as §2
Assay [4] can be described thus: A CellTox Green Cytotoxicity Assay to monitor cytotoxicity in HEK293 cells - 8 hour (AID 1224884). Further: nearly all actives have a fitted effect of over 35% in size. Put shortly: (§3)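 Fluorescence intensity, read at 0, 8, 16, 24, 32 and 40 h of compound treatment, reflected dye binding to DNA of dead HEK293 cells; compounds (23 nL, DMSO) were added 5 h after plating cells with reagent.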
Assay [5] in a line: qHTS RealTime-Glo MT Cell Viability Assay in HepG2 cells - 16 hour (AID 1224885). Further: nearly all actives have a fitted effect of over 50% in size. The method, boiled down:
(§4)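 Cells + NanoLuc/prosubstrate dispensed (600 cells/well) → 5 h at 37 C/5% CO2 → compounds in DMSO transferred → 40 h incubation at 37 C, luminescence read at 0, 8, 16, 24, 32, 40 h.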

A short description of assay [6]: qHTS RealTime-Glo MT Cell Viability Assay in HEK293 cells - 8 hour (AID 1224887). Further: nearly all actives have a fitted effect of over 50% in size. Further: potency means the concentration at half of the fitted maximal effect. The method, boiled down: as §1
Assay [7] can be described thus: A CellTox Green Cytotoxicity Assay to monitor cytotoxicity in HEK293 cells - 16 hour (AID 1224888). Further: nearly all actives have a fitted effect of over 35% in size. The method, boiled down:
as §3

Assay [8] in a line: qHTS RealTime-Glo MT Cell Viability Assay in HepG2 cells - 0 hour (AID 1224889). Further: nearly all actives have a fitted effect of over 50% in size. The method, boiled down:
as §4

Assay [9] in a line: qHTS RealTime-Glo MT Cell Viability Assay in HEK293 cells - 24 hour (AID 1224886). Further: nearly all actives have a fitted effect of over 50% in size. Further: potency means the concentration at half of the fitted maximal effect. The method, boiled down:
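Tox21 10K qHTS, HEK293, 600 cells/well, RealTime-Glo reagent co-dispensed with cells; 5 h preincubation, compound by pintool, 37 C, luminescence at 0–40 h.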

Values joined by “and” are separate entries in the source; they are usually repeats but may differ in a detail not shown here. Identical values can stand only once. Records with an inconclusive call do not appear. A structure can be active in one record and inactive in another. Active and inactive are the calls of the source. The call rests on the fitted dose curve; in most records, active means well fitted curve in the direction sought with a large enough effect in the repeat runs; inconclusive means weak or mixed curves; inactive means no such curve, though single readings can be large; an effect the other way counts as inactive or inconclusive.

`O=C1c2ccccc2CCc2ccccc21`: the result in [1], in assay [2] and in assay [4] was inactive. For the same molecule, the Potency result in assay [3], in assay [5], in assay [6], in assay [7] and in [8] was “inactive” in each case.
As to `CCCOC(=O)c1ccccc1`, the result in assay [1], in assay [2] and in assay [4] was inactive. Also, the Potency result in assay [3], in [5], in [9], in assay [6] and in assay [8] was “inactive” each time.
Take `O=C(O)c1ccc(S(=O)(=O)N(Cl)Cl)cc1`: the call in assay [1], in [2] and in [4] was inactive. For the same molecule, the Potency entry in assay [3], in [5], in assay [7] and in assay [8] was “inactive” in each case. Also, the Potency in [6] is 49.3 µM (active) and inactive.
Consider `CC(C)(Oc1ccc(CCNC(=O)c2ccc(Cl)cc2)cc1)C(=O)O`, for which the result in assay [1], in assay [2] and in assay [4] was inactive. Besides, the Potency result in assay [3], in assay [5], in assay [9], in assay [6], in assay [7] and in assay [8] was “inactive” in each case.
On to `O=C(O)c1cc2ccccc2cc1O`, for which the molecule was called inactive in assay [1], in [2] and in assay [4]. For the same molecule, the Potency result in assay [3], in assay [5], in assay [6] and in [8] was “inactive” each time.
`CN/C(=C\[N+](=O)[O-])NCCSCc1csc(CN(C)C)n1`: the result in [1], in [2] and in assay [4] was inactive. Further, the Potency entry in [3], in assay [5], in assay [6] and in assay [8] was “inactive” each time.
With `O=C(O)/C=C/C(=O)O`, the outcome in [1], in assay [2] and in [4] was inactive. Further, the Potency result in [3], in assay [5], in [9], in assay [6] and in assay [8] was “inactive” throughout.
Take `NC(=S)NNC(N)=S`: the molecule was called inactive in [1], in assay [2] and in assay [4]. Besides, the Potency result in assay [3], in [5], in assay [9], in [6], in [7] and in [8] was “inactive” each time.
In the case of `CCc1ccccc1CC`, the result in assay [1], in [2] and in [4] was inactive. Moreover, the Potency entry in assay [3], in assay [5], in [9], in assay [6] and in assay [8] was “inactive” each time.
As to `CC(C)OP(=O)(CP(=O)(OC(C)C)OC(C)C)OC(C)C`, the call in [1], in assay [2] and in assay [4] was inactive. The Potency result in [3], in [5], in assay [9], in assay [6] and in assay [8] was “inactive” each time.
As to `CC(CCO)CC(C)(C)C` (stereo not given), the outcome in assay [1], in [2] and in assay [4] was inactive. Besides, the Potency entry in assay [3], in [5], in assay [9], in assay [6], in assay [7] and in assay [8] was “inactive” in each case.
In the case of `COc1ccc(C)cc1N`, the result in [1], in assay [2] and in assay [4] was inactive. For the same molecule, the Potency entry in assay [3], in assay [5], in assay [6] and in assay [8] was “inactive” each time.
For `C=C(C)C(=O)OCC(C)C`, the molecule was classed as inactive in assay [1], in [2] and in [4]. The Potency entry in assay [3], in assay [5], in assay [9], in assay [6], in [7] and in [8] was “inactive” in each case.
Turning to `Cc1ccc(S(=O)(=O)N=C=O)cc1`, the call in assay [1], in [2] and in [4] was inactive. In addition, the Potency entry in [3], in assay [5], in assay [9], in assay [6], in assay [7] and in assay [8] was “inactive” throughout.
With `C=CC(=O)OCCC(=O)O`, the call in assay [1], in assay [2] and in [4] was inactive. Also, the Potency result in assay [3], in [5], in assay [6] and in [8] was “inactive” in each case.
Regarding `OCc1ccccc1`, the call in assay [1], in assay [2] and in assay [4] was inactive. The Potency entry in assay [3], in [5], in assay [9], in assay [6], in assay [7] and in assay [8] was “inactive” in each case.
Regarding `OC1C(O)C(O)C(O)C(O)C1O` (stereo not given), the result in assay [1], in assay [2] and in assay [4] was inactive. Further, the Potency result in assay [3], in [5], in assay [6] and in assay [8] was “inactive” in each case.
`CN(C)c1ccc(Cc2ccc(N(C)C)cc2)cc1`: the outcome in assay [1], in assay [2] and in assay [4] was inactive. Moreover, the Potency entry in [3], in [5] and in assay [8] was “inactive” in each case. Further, the Potency in [9] was 22 µM (active) and 21.9 µM (active).
Take `CCCCCCO`: the outcome in assay [1], in assay [2] and in assay [4] was inactive. The Potency entry in assay [3], in assay [5], in [6], in [7] and in [8] was “inactive” in each case.
With `COCCOC(=O)c1ccccc1C(=O)OCCOC`, the molecule was classed as inactive in assay [1], in assay [2] and in [4]. Also, the Potency entry in assay [3], in [5], in [6], in [7] and in assay [8] was “inactive” in each case.
Consider `O=C(OCC1CCC2OC2C1)C1CCC2OC2C1` (stereo not given), for which the call in [1], in [2] and in [4] was inactive. Further, the Potency result in assay [3], in [5], in [9], in assay [6] and in assay [8] was “inactive” in each case.
Regarding `CCOC(=O)n1ccn(C)c1=S`, the molecule was classed as inactive in [1], in [2] and in assay [4]. Besides, the Potency result in assay [3], in assay [5], in assay [6], in [7] and in assay [8] was “inactive” each time.
For the molecule `CC(=O)OCCOC(C)=O`, the molecule was called inactive in assay [1], in assay [2] and in assay [4]. Also, the Potency result in assay [3], in [5], in assay [6], in [7] and in [8] was “inactive” throughout.
With `C[Si]1(C)O[Si](C)(C)O[Si](C)(C)O[Si](C)(C)O1`, the molecule was classed as inactive in assay [1], in [2] and in assay [4]. Further, the Potency entry in assay [3], in assay [5], in assay [9], in assay [6], in [7] and in assay [8] was “inactive” in each case.
Consider `CC(CCl)OP(=O)(OC(C)CCl)OC(C)CCl` (stereo not given), for which the result in [1], in assay [2] and in assay [4] was inactive. Further, the Potency result in assay [3], in [5], in assay [9], in [6], in assay [7] and in assay [8] was “inactive” in each case.
`Brc1ccc(Br)c(Br)c1`: the molecule was classed as inactive in assay [1], in assay [2] and in assay [4]. Moreover, the Potency result in assay [3], in [5], in [9], in assay [6], in [7] and in [8] was “inactive” each time.
Turning to `c1ccc2c(c1)Cc1ccccc1-2`, the result in assay [1], in [2] and in assay [4] was inactive. Further, the Potency entry in assay [3], in assay [5], in [6], in [7] and in [8] was “inactive” each time.
Consider `O=C1CCCC1`, for which the outcome in assay [1], in assay [2] and in assay [4] was inactive. Moreover, the Potency result in [3], in assay [5], in [9], in [6], in [7] and in assay [8] was “inactive” each time.
As for `CC(C)CCCCCCCOC(=O)CCCCC(=O)OCCCCCCCC(C)C`, the call in [1], in [2] and in [4] was inactive. In addition, the Potency entry in assay [3], in [5], in assay [9], in [6] and in assay [8] was “inactive” throughout.
For `CCCCC(C=O)CC` (stereo not given), the molecule was classed as inactive in assay [1], in assay [2] and in assay [4]. For the same molecule, in assay [3], the Potency result was “inactive and 14.6 µM (active)”. For the same molecule, the Potency entry in [5], in [9], in [6], in assay [7] and in assay [8] was “inactive” in each case.
